Bioassay records (PubChem BioAssay)
HT1080 IDH1KD tx: qHTS for induction of synthetic lethality in tumor cells producing 2HG: qHTS for the HT-1080-IDH1KD cell line. HT-1080 IDH1 knockdown viability, ATP luminescence, 48 h. Potency, µM (top dose mostly 46.1 µM), for inactives: at the highest dose activity, negative = toxicity, hits mostly cytotoxic. hit rate 2% among 360,000;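 further: potency means the concentration at half of the fitted maximal effect; 0% = DMSO wells and -100% = cell-free medium wells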
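In this qHTS, HT-1080 cells depleted of IDH1 are exposed for 48 h at 37 °C to compound titrations. Toxicity is scored from CellTiter-Glo luminescence, with DMSO as full viability and medium alone as none.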
TDP1 cell noCPT: qHTS for Inhibitors of human tyrosyl-DNA phosphodiesterase 1 (TDP1): qHTS in cells in absence of CPT | hit rate 15% among 420,000 | AID 686978, 2013 | Potency, µM (top dose mostly 46.2 µM), for inactives: top-dose activity change, negative = growth inhibition, actives largely listed as inhibitors | DT40 Tdp1-/- hTDP1 cells, no CPT, ATP luminescence, 48 h; further: potency means the concentration at half of the fitted maximal effect; nearly all actives have a fitted effect of over 55% in size
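Stably hTDP1-transfected Tdp1-null chicken DT40 cells were treated with library compounds minus camptothecin and grown for at least 48 hr at 37 °C, after which cellular ATP was quantified by luminescence.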
TDP1 cell CPT: qHTS for Inhibitors of human tyrosyl-DNA phosphodiesterase 1 (TDP1): qHTS in cells in presence of CPT; Potency, µM (titrated, usually from 46.2 µM), without a hit: top-dose activity change, negative = growth inhibition, hits mostly inhibitors; chicken DT40 Tdp1-/-;hTDP1 cells + 20 nM CPT, ATP luminescence, 48 h; AID 686979, 2013; hit rate 12% among 420,000; further: potency means the concentration at half of the fitted maximal effect; nearly all actives have a fitted effect of over 55% in size
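Chicken DT40 Tdp1-/- cells complemented with human TDP1, 400 cells/well, exposed to compounds plus 20 nM camptothecin for at least 48 h at 37 C; viability read as ATP content by CellTiter-Glo luminescence.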
IL-1B inflam inh: qHTS for Inhibitors of Inflammasome Signaling: IL-1-beta AlphaLISA Primary Screen; AID 743279, 2014; THP-1 LPS/ATP IL-1B secretion, AlphaLISA, 16 h; stronger effect = lower value; hit rate 4.7% among 360,000; activity change, % at 57.5 µM; in the data active means activity change below about -50%; inconclusive means mostly about -30% to -49%
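THP-1 cells pretreated 1 hr with compounds (up to 57.5 uM final), then stimulated with LPS (250 ng/mL final) plus ATP (1.25 mM final); secreted IL-1B measured by AlphaLISA after 16 hr, decreased signal indicating inhibition.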
HT1080NT lethal: qHTS for induction of synthetic lethality in tumor cells producing 2HG: qHTS for the HT-1080-NT fibrosarcoma cell line. Potency, µM (titrated, usually from 46.1 µM), without a hit: top-dose activity, negative = less viability, hits mostly cytotoxic. hit rate 1.6% among 360,000. HT-1080-NT fibrosarcoma viability, CellTiter-Glo ATP luminescence, 48 h;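 further: NT is the 2HG producing partner of a matched IDH1 knockdown line; potency means the concentration at half of the fitted maximal effect; 0% = DMSO-treated cells and -100% = media-only wells without cells; nearly all actives have a fitted effect of over 55% in size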
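A 48-hour cytotoxicity screen used HT-1080-NT cells plated 2 hours before compound delivery. ATP-based CellTiter-Glo luminescence measured viability, normalized to DMSO and no-cell controls.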
Active calls of the source: *; ? = inconclusive; . = not tested or not shown; ! = a repeat was not active; [ ] = remark or other dose. Most compounds without a hit are left out; they make up all but 19% or so of the library. Unless noted, the call rests on the fitted dose curve; in most records, active means well fitted curve in the direction sought with a large enough effect; inconclusive means small, poorly fitted or top-dose-only effect, or another doubt; inactive means no such curve, though single readings can be large; an effect the other way counts as inactive or inconclusive. Unless noted, on the % scale 0 is the no-effect control and ±100 the full control effect.

SMILES	HT1080 IDH1KD tx	TDP1 cell noCPT	TDP1 cell CPT	IL-1B inflam inh	HT1080NT lethal
Cc1sc(NC(=O)/C=C/c2ccc(C(C)C)cc2)c(C#N)c1C	-9%	?	?	46	-11%
Cc1ccc(C(=O)COC(=O)c2nc(Cl)ccc2Cl)cc1	4%	1%	2%	24	7%
O=C(Nc1cccc(Cl)c1)ON=C1c2ccccc2-c2ccccc21	?	?	-11%	12	-24%
COc1ccc(N2CC(O)=C(c3nc4ccccc4s3)C2=N)cc1	-28%	-15%	-27%	29	?
C=CCn1c(SCC(=O)N2CCc3ccccc3C2)nc2ccccc2c1=O	-12%	18µM*	?	13	0%
O=C(NCC(=O)N1CCN(S(=O)(=O)c2ccccc2C(F)(F)F)CC1)c1sc2ccccc2c1Cl	7%	12µM*	?	5	1%
CCN(C(=O)c1cc2c(=O)[nH]c3ccc(C)cc3c2s1)c1ccccc1C	?	2.9µM*	2.6µM*	82	-20%
COc1cc2c[n+](C)c3c4ccccc4ccc3c2cc1OC	16µM*	1.5µM*	1µM*	-112*	?
Cc1ccc(NC(=O)CN(C)C(=O)CSc2nccn2C)cc1	16%	-15%	10%	16	16%
COc1ccc(OC)c(-c2csc(N(CC3CCCO3)C(=O)C3CCCCC3)n2)c1 (stereo not given)	-5%	18µM*	21µM*	-5	0%
CN1C[C@@H]2[C@@H]3C(=O)N(Cc4ccccc4)C(=O)[C@@H]3[C@](C)(C1=O)N2C(=O)c1ccccc1	10%	3%	7%	14	22%
Cn1c(OCc2cccnc2)nc2c1c(=O)n(Cc1ccc(F)cc1)c(=O)n2C	1%	12µM*	21µM*	10	0%
CCOC(=O)c1cc(S(=O)(=O)N2CCN(C3CCCCC3)CC2)cn1C	16%	0%	-10%	14	17%
Clc1ccc(-c2nnc(NCc3ccccc3)c3ccccc23)cc1	?	?	?	-94*	?
COc1ccc(C(=O)NC(=S)Nc2ccccc2N2CCOCC2)cc1[N+](=O)[O-]	-15%	16µM*	16µM*	22	-11%
O=C(CN(Cc1ccccc1)C(=O)CCl)c1cccc(Br)c1	16µM*	16µM*	9.2µM*	-98*	21µM*
CCn1c(SCc2ccccc2)nc2cc(S(N)(=O)=O)ccc21	0%	?	-24%	21	-17%
CCN(c1ccccc1)S(=O)(=O)c1ccc(N2CCN(c3ccc(OC)cc3)CC2)nc1	-1%	?	12µM*	-10	1%
O=C1Nc2ccccc2Oc2cc(Oc3ccc(Cl)cc3)ccc21	.	?	-25%	.	.
O=C(COC(=O)CCc1c[nH]c2ccccc12)NC(c1ccccc1)c1ccccc1	-3%	?	-22%	14	-2%
COc1ccccc1NC(=O)CC1C(=O)NCCN1C(=O)Nc1ccc(Cl)c(Cl)c1 (stereo not given)	?	-23%	?	.	16µM*
COc1cc(C(=O)NCC(=O)NNC(=O)C2COc3ccccc3O2)cc(OC)c1OC (stereo not given)	5%	28%	-4%	10	0%
CC(OC(=O)C1CCN(c2ccc(C(F)(F)F)cn2)CC1)C(=O)Nc1cccc([N+](=O)[O-])c1 (stereo not given)	-6%	-30%	?	14	-2%
NS(=O)(=O)c1ccc(CCNC(=O)c2cc(-c3ccc(Br)cc3)nc3ccccc23)cc1	?	8.2µM*	9.2µM*	-13	?
CC(C)CC(=O)NN(C)c1nc(-c2ccccc2)nnc1C(F)(F)F	-1%	?	-21%	17	3%
SMILES	HT1080 IDH1KD tx	TDP1 cell noCPT	TDP1 cell CPT	IL-1B inflam inh	HT1080NT lethal
CCCc1nn2c(=O)cc(COC(=O)c3ccc(NC(=O)c4cccs4)cc3)nc2s1	.	21µM*	?	.	.
Cc1ccc(-n2nc(C)c3c(C)cc(=O)n(CC(=O)NC(C)c4ccccc4)c32)cc1 (stereo not given)	.	-11%	-14%	.	.
Cc1ccc2c(c1)c1ccc3c(c1n2C)C(=O)C=CC3=O	-1%	0.58µM*	0.52µM*	-3	-12%
O=c1cc(CN2CCN(c3ccccc3F)CC2)c2c(ccc3ccccc32)o1	5%	18µM*	16µM*	5	5%
CC(C)(C)OC(=O)C[C@H]1C/C=C\C[C@H](CC(=O)N(CCO)Cc2ccccc2)C(=O)N[C@H](C(C)(C)C)COC1=O	-3%	21µM*	29µM*	-3	22%
Cc1cccc(C(=O)Oc2c(Sc3ccccc3)c(C)nn2C(C)(C)C)c1	.	23µM*	?	.	.
C=CCn1c(SCC(=O)N2CCc3ccccc3C2)nc2sc(CC)cc2c1=O	0%	?	?	-2	-4%
O=C(Cc1cc(=O)[nH][nH]1)N/N=C/c1c(Cl)cccc1Cl	0%	-7%	-7%	-100*!	-8%
CC(C)Oc1ccc(CCC(=O)NNC(=S)Nc2ccccc2)cc1	5%	18µM*	-23%	59	14%
CCN1C(=O)NC(c2cc(Br)ccc2OC)C(C(=O)OC)=C1C (stereo not given)	0%	?	?	0	0%
CC(C)Oc1ccccc1NC(=O)CSc1nc2ccccc2c(=O)n1C	?	?	21µM*	-1	-2%
Cc1ccc(CC(=O)NC2CCSC2=O)cc1 (stereo not given)	15%	2%	1%	1	1%
CCOc1ccc(Cl)cc1-c1cc(C(=O)Nc2ccc(F)cc2)[nH]n1	?	16µM*	?	-21	?
Cc1onc(-c2ccccc2Cl)c1C(=O)Nc1ccc(-c2nnc3n2CCCCC3)cc1	-5%	?	?	-5	-14%
CCCCn1c(N)c(N(CCOC)C(=O)COC(=O)c2ccccc2NCCO)c(=O)[nH]c1=O	-9%	21%	-3%	14	-2%
Oc1ccc(/C=N/Nc2cc(N3CCOCC3)nc(N3CCOCC3)n2)cc1O	-2%	21µM*	?	25	-1%
Cc1cccc(Nc2nc(Nc3cccc(C)c3)nc(N3CCOCC3)n2)c1	.	9.2µM*	15µM*	.	.
COc1cccc(NC(=O)/C=C\c2ccc(Cl)cc2)c1	.	?	30µM*	.	.
COc1ccc(B(O)O)cc1	.	-1%	-10%	.	.
CCCCCCN(C(=O)CCCN1C(=O)NC(c2ccc(-c3ccccc3)cc2)C(C(=O)OCc2ccccc2)=C1C)C(C)C(=O)NCCCC (stereo not given)	-5%	16µM*	?	?	-14%
Nc1cc2c3c(cccc3c1)C(=O)N(CCN1CCCC1)C2=O	?	1.2µM*	0.73µM*	-99*	21µM*
CCC(C)[C@H]1CNC(=S)N1CCC12CC3CC(CC(C3)C1)C2 (stereo not given in full)	5%	15µM*	16µM*	1	3%
